According to PubChem BioAssay AID2314 (National Center for Advancing Translational Sciences (NCATS), 2010):
In all, about 300,000 compounds went through this assay and about 37,000 (12%) were called active. For the sample, actives were picked, then their nearest neighbours and some compounds at random. Unmarked numbers belong to inactive results. Rule as the data show it: active = max response mostly above about 13% (no sharp cut-off); inactive = mostly below about 14%.

Experiment: Cycloheximide Counterscreen for Small Molecule Inhibitors of Shiga Toxin; also: read at 38.3 µM for the half of the compounds with a filed dose; 0% is about no effect
Details: cell reporter, cycloheximide protein synthesis inhibition counterscreen; stronger effect = higher value

Row | SMILES | max response
1 | Cc1ccc(OCC(=O)Nc2ccc(NC(=O)c3cccs3)cc2)c(C)c1 | -4.62%
2 | Cc1ccc(-c2c(C)n([O-])c3c([n+]2=O)CCC3)cc1 | 2.58%
3 | COc1ccc(Cn2c(=S)[nH]c3cc(C(=O)N4CCCCC4)ccc3c2=O)cc1 | -3.34%
4 | CNC(=O)c1sc(NCc2ccccc2OC)nc1C | -3.72%
5 | N[C@@H](Cc1c[nH]c2ccccc12)c1nnc(SCc2c(F)cccc2Cl)o1 | -4%
6 | O=C1N=C2SCCN2/C1=C\c1c(Cl)cccc1Cl | 1.23%
7 | Cc1nc2ccccc2cc1OCc1ccc(F)cc1 | 37.2% (active)
8 | Cc1ccccc1N1CCN(CC(=O)NCc2ccc(Cl)cc2)CC1 | -1.19%
9 | CC1CCC(NC(=O)CN(C)S(=O)(=O)c2ccc3c(c2)c(=O)n(C)c(=O)n3C)CC1 (centres undefined) | -2.52%
10 | CCOc1ccc(NC(=O)CCCCCN2C(=O)[C@@H]3Cc4ccccc4CN3C2=O)cc1 | 6.74%
11 | Cc1ccc(Cl)c(OCC(=O)NN2CCN(C)CC2)c1 | -2.49%
12 | Cc1ccc(-c2noc(-c3ccccc3C(=O)NCC3CCCO3)n2)cc1 (centres undefined) | 27.2% (active)
13 | CC1Cc2ccccc2N1C(=O)c1cc2sccc2n1Cc1ccccc1 (centres undefined) | 10.4%
14 | Cc1noc(C)c1-c1ccc2ncnc(NCc3ccc4[nH]ccc4c3)c2c1 | 56.1% (active)
15 | O=C1Nc2ccccc2/C1=C/c1ccnc2ccccc12 | -4.29%
16 | COc1ccc(CN2CC(C(=O)NC3CCCCC3)CC2=O)cc1 (centres undefined) | -2%
17 | O=C(Cn1cc(C(F)(F)F)ccc1=O)N/N=C/c1ccc(Cl)cc1Cl | -2%
18 | O=C(O)c1ccccc1-c1ccccc1C(=O)Nc1ccccc1Br | -9.84%
19 | O=C1C(=O)N(CCCO)C(c2ccccc2)/C1=C(\O)c1ccc(Br)cc1 (centres undefined) | 0.724%
20 | CCOC(=O)C(=CNNc1ccsc1C(=O)OC)C(=O)OCC | 12.1%

Row | SMILES | max response
21 | NC(=O)C1CCN(C(=O)COc2ccc3c4c(c(=O)oc3c2)CCC4)CC1 | -1.44%
22 | Cc1ccc(N=C2NC(=O)c3cccc([N+](=O)[O-])c32)cc1 | 37.1% (active)
23 | CSCC(=O)N1CCCC(C(=O)c2cc(F)ccc2F)C1 (centres undefined) | 5.48%
24 | O=C(NCCc1ccccc1)C(=O)NCC1OCCN1S(=O)(=O)c1cccs1 (centres undefined) | 8.94% (active)
25 | CC(CC(=O)N1CCN(S(=O)(=O)c2ccccc2)CC1)n1cncn1 (centres undefined) | -1.89%
26 | COc1cc(NC(=O)CN2C(=O)NC(C)(c3ccc(OC(F)F)cc3)C2=O)cc(OC)c1OC (centres undefined) | -2.19%
27 | C=C(C)c1cccc(C(C)(C)NC(=O)NC2CCCC2)c1 | -2.37%
28 | N=c1n(Cc2ccc(Cl)cc2)c2ccccc2n1CC(O)c1ccco1 (centres undefined) | -4.56%
29 | O=C(COC(=O)CCCNC(=O)c1ccc(Cl)cc1)Nc1cc(Cl)ccc1Cl | -0.294%
30 | C=CCn1c(CSc2nc3ccccc3s2)nnc1SCC(=O)NCc1ccco1 | 0.347%
31 | CN(CC#CCC(c1ccccc1)c1ccccc1)C(C)(C)C | -2.81%
32 | O=C(C[n+]1ccc2c(c1)nnn2-c1ccccc1)c1ccc(Cl)cc1 | 6.33%
33 | CS(=O)(=O)c1ccc2nc(NC(=O)c3ccc(Cl)nc3)sc2c1 | 39.4% (active)
34 | COc1ccc(C(=O)/C=C/Nc2ccccn2)cc1 | 2.25%
35 | Cc1cccc(OCC(=O)Nc2ccccc2F)c1 | 44.1% (active)
36 | CC(C(=O)c1ccc(-c2ccccc2)cc1)[n+]1cccc(Br)c1 (centres undefined) | -1.92%
37 | O=C(NCCc1ccccn1)c1ccc(COc2ccccc2)o1 | 28.1% (active)
38 | CCOC(=O)C1C(c2ccc(O)cc2)NC(=O)NC1(O)C(F)(F)F (centres undefined) | -1.88%
39 | Cc1cccc(N(C(=O)c2sc(C)nc2C)C(C(=O)NCC2CCCO2)c2ccccc2)c1 (centres undefined) | -2.65%
40 | Cc1cccc(NC(=S)Nc2ccc3cn[nH]c3c2)c1 | 7.4%

Row | SMILES | max response
41 | Cc1nc2ccccc2nc(C)c1=NOCc1ccc(Cl)cc1Cl | 39.1% (active)
42 | COc1cc(NC(=O)c2cccnc2SC)cc(OC)c1 | -1.86%
43 | COCCn1cnc2c1c(=O)n(Cc1ccc(Br)cc1)c(=O)n2Cc1ccccc1 | -1.88%
44 | COc1ccc(CCNC(=O)c2ccccc2-c2ccccc2C(=O)O)cc1OC | -3.5%
45 | Cc1ccc2nc(NC(=O)C3CCN(S(=O)(=O)c4ccc5c(c4)oc(=O)n5C)CC3)sc2c1 | -6.17%
46 | C/C(=C/c1ccccc1)C(=O)N1CCN(c2ccccc2)CC1 | 20%
47 | CCOC(=O)c1cc2cc(C)ccc2[nH]1 | 39.7% (active)
48 | COc1ccc(OC)c(S(=O)(=O)Nc2cccc(-c3ccc4nncn4n3)c2)c1 | -3.34%
49 | O=C(CC1SCCNC1=O)Nc1ccc(Cl)c(Cl)c1 (centres undefined) | 17.5%
50 | COc1cccc(NC(=O)[C@H](Cc2c[nH]c3ccccc23)NC(=O)[C@@H]2Cc3ccccc3CN2)c1 | 8.96%
51 | O=C1CSC(c2cccc(F)c2)N1c1ccc(O)cc1 (centres undefined) | -1.44%
52 | COc1ccc(CCNc2nc3ccc(C)cc3n3cnnc23)cc1OC | -4.65%
53 | CCCOc1cccc(C(=O)Nc2nnn(CCC)n2)c1 | 26.2% (active)
54 | Cc1cc(C)c(NC(=O)C[N+](C)(C)CC(O)COc2cccc3ccccc23)c(C)c1 (centres undefined) | -2.87%
55 | O=C(/C=C/c1ccc(Cl)cc1Cl)c1cccnc1 | 2.63%
56 | CC(C)(C)SCCNC(=O)c1cccc([N+](=O)[O-])c1 | 19.6% (active)
57 | O=C(Nc1nnc(Cc2ccccc2)s1)c1cnccn1 | 9.38%
58 | c1ccc(-n2ncc3c(N4CCCC4)ncnc32)cc1 | 8.89%
59 | CC(C)c1c(C(=O)N/N=C/c2ccc(-c3ccccc3)cc2)nnn1-c1nonc1N | -10.6%
